From PubChem BioAssay (NCI)
This is part of a sample that, as a whole, favours compounds with a hit. Of some 83,000 tested, about 20% had one in any assay.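 Assay: single dose, 48 h. Readout: percent growth (0 = no net growth; negative = cell death). Active: <10.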 Activity calls are given as the source filed them.

System: MALME-3M melanoma
Test: NCI-60 one-dose screen, 48 h (100 = growth as untreated, 0 = no growth, -100 = all killed)
Conditions: 10 µM unless noted

SMILES | growth
CCCC[C@H](NC(=O)[C@H]1CCCN1C)C(=O)N(C)[C@H](C[C@@H](OC(C)=O)c1nc(C(=O)N[C@@H](Cc2ccccc2)C[C@H](C)C(=O)OCC)cs1)C(C)C | 49.5% (inactive)
COc1ccc2c(c1)c(-c1nc(-c3c[nH]c4ncccc34)cs1)cn2CCCCN1CCCCC1 | -76.1% (active)
COC(=O)[C@H](Cc1ccccc1)NC(=O)c1csc([C@@H](C[C@H](C(C)C)N(C)C(=O)[C@@H](NC(=O)[C@H]2CCCN2C)C2CC2)OC(C)=O)n1 | 62.9% (inactive)
C[C@]12CC[C@H]3[C@@H](CC[C@]4(O)C[C@@H](O[C@@H]5O[C@H](CO)[C@@H](O[C@@H]6OC[C@@H](O)[C@H](O)[C@H]6O)[C@H](O)[C@H]5O)CC[C@]34C=O)[C@@]1(O)CC[C@@H]2C1=CC(=O)OC1 | -25% (active)
c1cc2c(c3c1CCNC3)OCO2 | 94.8% (inactive)
Fc1ccc2c(c1)c(-c1nc(-c3c[nH]c4ncccc34)cs1)cn2CCCCN1CCCCC1 | -73% (active)
O=C(Nc1ccncc1F)c1cn(CC2CC2)c2ccccc12 | 119% (inactive)
COP(=S)(N1CC1)N1CC1 | 105% (inactive)
C/C=C(\C)C(=O)O[C@@H]1C(O)[C@H]2OC(COC(=O)CCC(=O)CCCCCC[C@H](CCCCC)O[C@@H]3OC(C)[C@H](OC(C)=O)C(O)[C@H]3O2)[C@H]1OC(=O)/C=C/c1ccccc1 (some centres not stated) | 14.9% (inactive)
CCc1ccccc1[C@@H]1C[C@]2(C)CCO[C@@H]2OO1 | 110% (inactive)
CC(=O)O[C@H](C[C@H](C(C)C)N(C)C(=O)[C@@H](NC(=O)[C@H]1CCCCN1C)C(C)(C)C)c1nc(C(=O)N[C@@H](Cc2ccccc2)C[C@H](C)C(=O)O)cs1 | 66.7% (inactive)
COc1ccc(C(=O)c2cc(OC)c(OC)c(OC)c2)cc1OC(C)=O | 78% (inactive)
COc1ccc(N(CC(=O)NCCC[Te]c2ccccc2)C(=O)CNC(=O)OC(C)(C)C)cc1 | 137% (inactive)
COC(=O)[C@@H](C)C[C@H](Cc1ccccc1)NC(=O)c1csc([C@@H](C[C@H](C(C)C)N(C)C(=O)[C@@H](NC(=O)[C@H]2CCCCN2C)C(C)C)OC(C)=O)n1 | 51.5% (inactive)
CC[C@H](C)[C@@H]1OC(=O)C(C)(C)[C@H](O)[C@H](Cc2ccccc2)OC(=O)[C@H](C(C)C)OC(=O)[C@@H](NC(=O)c2cccc(NC=O)c2O)[C@@H](C)OC1=O | 77.4% (inactive)
NC(=O)CNc1ccc([As]=[As]c2ccc(NCC(N)=O)cc2)cc1 (configuration not stated) | 47.2% (inactive)
Fc1ccc2c(c1)c(-c1nc(-c3c[nH]c4ncccc34)cs1)cn2CCN1CCOCC1 | 74.2% (inactive)
O=C([O][Hg][CH2]C1COCC([CH2][Hg][O]C(=O)c2ccccc2)O1)c1ccccc1 (configuration not stated) | -80.5% (active)
O=[N+]([O-])CC(c1ccccc1Cl)c1c(-c2ccccc2)[nH]c2ccccc12 (configuration not stated) | 42.1% (inactive)

SMILES | growth
CCn1c2ccccc2c2cc(C(=O)c3cccc4c3CCCN4)ccc21 | 107% (inactive)
COc1ccc(/C(C)=C(\c2ccc(OCCN3CCOCC3)cc2)c2ccc(OC(=O)Cc3ccccc3)cc2)cc1 | 104% (inactive)
Cc1cc(N(CCCl)CCCl)ccc1C=Nc1ccc(-c2csc(Cc3ccccc3)n2)cc1 | 70.8% (inactive)
Cc1ccc2c(C(C[N+](=O)[O-])c3cccs3)c(-c3ccccc3)[nH]c2c1 (configuration not stated) | 50.9% (inactive)
O=C(CC1(O)C(=O)N(Cc2ccccc2)c2ccc(Cl)cc21)c1ccc(C(=O)NCC2CCC3(CC2)OOC2(CCCCC2)OO3)cc1 (configuration not stated) | -70.3% (active)
CCOC(=O)CCC(NC(=O)C(Cc1ccc(N(CCCl)CCCl)cc1)NC=O)C(=O)OCC (configuration not stated) | -80.2% (active)
COC(=O)[C@@H](C)C[C@H](Cc1ccccc1)NC(=O)c1csc([C@@H](C[C@H](C(C)C)N(C)C(=O)[C@@H](NC(=O)C23CC(NC(C)=O)(C2)C3)C2CC2)OC(C)=O)n1 | 56.4% (inactive)
COC(=O)[C@]12CCC(C)(C)C[C@H]1[C@H]1C(=O)C[C@@H]3[C@@]4(C)C[C@@]5(CC(C)(C)[C@@H]4CC[C@@]3(C)[C@]1(C)CC2)OO[C@@](C)(C(F)(F)F)O5 | 108% (inactive)
CNC(=O)Oc1ccc(N(C)C)cc1C(C)C | 72.1% (inactive)
COc1ccc(/C=C\c2cc(OC)c(OC)c(OC)c2)cc1OCC(=O)Nc1nc2ccc(C(F)(F)F)cc2s1 | 43.8% (inactive)
O=C(CC1(O)C(=O)N(Cc2ccccc2)c2ccc(F)cc21)c1ccc(C(=O)NCC2CCC3(CC2)OOC2(CCCCC2)OO3)cc1 (configuration not stated) | -69.2% (active)
c1cnc2[nH]cc(-c3csc(-c4cn(CCCCN5CCCCC5)c5ccccc45)n3)c2c1 | 92.8% (inactive)
COc1ccc(NC([Se])=NC23CC4CC(CC(C4)C2)C3)cc1 | -18.5% (active)
Clc1cccc(Cl)c1Cl | 103% (inactive)
C[C@]12CCc3sc(-c4ccccc4O)nc3C1=CC[C@@H]1[C@@H]2CC[C@]2(C)C(=O)CC[C@@H]12 | 102% (inactive)
O=C(CC1(O)C(=O)Nc2ccccc21)c1ccc(C(=O)NCC2CCC3(CC2)OOC2(CCCCC2)OO3)cc1 (configuration not stated) | 56.1% (inactive)
CCCOC(=O)N[C@H]1CCc2c(Br)c(OC)c(OC)c(OC)c2-c2ccc(SC)c(=O)cc21 | 38.4% (inactive)
Cc1cc(C)c(CBr)c(C)c1 | 99.3% (inactive)
